Measured values as given in ChEMBL document CHEMBL1961873, “Compounds: GSK PKIS; Assays: Nanosyn kinase panel” (2012).

How the values were obtained:
[1] = molecular target: Ribosomal protein S6 kinase alpha-6 (Homo sapiens) (UniProt Q9UK32); conditions: at 1 µM;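 note: each value is a mean inhibition of RSK4 from a GSK PKIS panel screen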
[2] = molecular target: T1, Serine/threonine-protein kinase Sgk1 (Homo sapiens) (UniProt O00141); conditions: at 0.1 µM
T1 sequence (whole entry): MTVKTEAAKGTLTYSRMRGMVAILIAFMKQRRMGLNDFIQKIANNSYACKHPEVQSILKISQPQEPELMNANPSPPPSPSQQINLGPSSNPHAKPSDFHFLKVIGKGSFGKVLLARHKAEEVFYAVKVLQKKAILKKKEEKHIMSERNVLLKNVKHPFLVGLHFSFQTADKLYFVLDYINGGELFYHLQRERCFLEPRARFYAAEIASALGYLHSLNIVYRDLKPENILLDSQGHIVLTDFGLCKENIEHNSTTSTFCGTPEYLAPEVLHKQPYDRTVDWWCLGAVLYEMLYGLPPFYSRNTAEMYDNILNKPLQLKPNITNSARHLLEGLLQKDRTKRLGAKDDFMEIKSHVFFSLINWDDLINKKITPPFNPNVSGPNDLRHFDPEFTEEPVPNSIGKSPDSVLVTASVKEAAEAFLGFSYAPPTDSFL

[3] = molecular target: T1, Serine/threonine-protein kinase Sgk1 (Homo sapiens); conditions: at 1 µM
[4] = molecular target: T2, Serine/threonine-protein kinase Sgk2 (Homo sapiens) (UniProt Q9HBY8); conditions: at 0.1 µM
T2 sequence (whole entry): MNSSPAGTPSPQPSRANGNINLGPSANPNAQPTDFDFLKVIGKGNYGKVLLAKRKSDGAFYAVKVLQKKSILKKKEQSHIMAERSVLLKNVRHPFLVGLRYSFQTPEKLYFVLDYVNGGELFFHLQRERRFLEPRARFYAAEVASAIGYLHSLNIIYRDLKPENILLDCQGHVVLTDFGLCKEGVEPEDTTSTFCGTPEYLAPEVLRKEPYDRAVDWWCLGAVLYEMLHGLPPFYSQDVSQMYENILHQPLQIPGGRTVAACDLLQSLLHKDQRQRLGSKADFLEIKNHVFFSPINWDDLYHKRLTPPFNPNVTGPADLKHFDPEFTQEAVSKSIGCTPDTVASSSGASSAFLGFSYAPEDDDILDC

[5] = molecular target: T2, Serine/threonine-protein kinase Sgk2 (Homo sapiens); conditions: at 1 µM
[6] = molecular target: T3, Serine/threonine-protein kinase Sgk3 (Homo sapiens) (UniProt Q96BR1); conditions: at 0.1 µM
T3 sequence (whole entry): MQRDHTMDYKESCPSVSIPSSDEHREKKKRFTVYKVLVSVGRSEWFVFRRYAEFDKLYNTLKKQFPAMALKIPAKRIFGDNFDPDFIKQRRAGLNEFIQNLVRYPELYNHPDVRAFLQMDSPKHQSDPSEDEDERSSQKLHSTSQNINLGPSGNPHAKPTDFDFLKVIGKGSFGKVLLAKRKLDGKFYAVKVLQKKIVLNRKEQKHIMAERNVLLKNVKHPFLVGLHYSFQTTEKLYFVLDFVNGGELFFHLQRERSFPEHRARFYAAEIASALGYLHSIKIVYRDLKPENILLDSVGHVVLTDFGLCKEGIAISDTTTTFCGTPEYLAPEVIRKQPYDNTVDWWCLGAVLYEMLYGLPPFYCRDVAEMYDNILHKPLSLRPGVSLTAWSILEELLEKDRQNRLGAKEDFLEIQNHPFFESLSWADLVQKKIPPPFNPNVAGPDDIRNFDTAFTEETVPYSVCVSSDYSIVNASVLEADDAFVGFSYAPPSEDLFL

[7] = molecular target: T3, Serine/threonine-protein kinase Sgk3 (Homo sapiens); conditions: at 1 µM
[8] = molecular target: 5'-AMP-activated protein kinase catalytic subunit alpha-1 (Homo sapiens) (UniProt Q13131); conditions: at 0.1 µM
Chain of 5'-AMP-activated protein kinase catalytic subunit alpha-1 (Homo sapiens) (Q13131 whole entry, looked up): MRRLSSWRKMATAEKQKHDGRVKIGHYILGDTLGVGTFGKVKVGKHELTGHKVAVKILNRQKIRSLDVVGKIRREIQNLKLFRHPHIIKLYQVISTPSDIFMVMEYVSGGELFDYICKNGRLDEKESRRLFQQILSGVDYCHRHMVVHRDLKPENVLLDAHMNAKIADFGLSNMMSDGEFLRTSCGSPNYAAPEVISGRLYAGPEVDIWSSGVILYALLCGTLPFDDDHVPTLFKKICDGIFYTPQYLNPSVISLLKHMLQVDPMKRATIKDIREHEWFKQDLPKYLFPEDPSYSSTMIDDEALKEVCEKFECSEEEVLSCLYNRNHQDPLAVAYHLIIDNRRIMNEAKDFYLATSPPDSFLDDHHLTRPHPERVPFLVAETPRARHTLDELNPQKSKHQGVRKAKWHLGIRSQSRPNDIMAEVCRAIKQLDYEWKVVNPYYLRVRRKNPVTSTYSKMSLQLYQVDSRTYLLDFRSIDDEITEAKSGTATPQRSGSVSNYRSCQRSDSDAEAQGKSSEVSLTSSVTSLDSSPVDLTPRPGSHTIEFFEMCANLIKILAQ

[9] = molecular target: 5'-AMP-activated protein kinase catalytic subunit alpha-1 (Homo sapiens) (UniProt Q13131); conditions: at 1 µM
[10] = molecular target: 5'-AMP-activated protein kinase catalytic subunit alpha-2 (Homo sapiens) (UniProt P54646); conditions: at 0.1 µM
Chain of 5'-AMP-activated protein kinase catalytic subunit alpha-2 (Homo sapiens) (P54646 whole entry, looked up): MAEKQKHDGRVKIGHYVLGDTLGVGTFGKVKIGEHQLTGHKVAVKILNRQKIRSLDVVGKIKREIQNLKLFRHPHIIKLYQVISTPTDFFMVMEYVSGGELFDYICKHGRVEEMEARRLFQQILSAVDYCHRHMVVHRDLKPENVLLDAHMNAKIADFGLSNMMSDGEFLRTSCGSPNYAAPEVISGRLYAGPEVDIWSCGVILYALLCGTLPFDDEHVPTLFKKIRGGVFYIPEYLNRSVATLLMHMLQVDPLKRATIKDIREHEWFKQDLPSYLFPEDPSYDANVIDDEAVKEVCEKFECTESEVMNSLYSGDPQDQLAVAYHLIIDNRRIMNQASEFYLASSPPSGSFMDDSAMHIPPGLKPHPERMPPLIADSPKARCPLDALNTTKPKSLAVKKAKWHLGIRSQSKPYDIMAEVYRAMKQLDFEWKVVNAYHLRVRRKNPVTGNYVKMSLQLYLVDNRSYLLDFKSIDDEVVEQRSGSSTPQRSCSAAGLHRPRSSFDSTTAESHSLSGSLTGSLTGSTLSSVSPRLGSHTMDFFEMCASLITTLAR

[11] = molecular target: 5'-AMP-activated protein kinase catalytic subunit alpha-2 (Homo sapiens) (UniProt P54646); conditions: at 1 µM
[12] = molecular target: T4, NUAK family SNF1-like kinase 1 (Homo sapiens) (UniProt O60285); conditions: at 0.1 µM
T4 sequence (whole entry): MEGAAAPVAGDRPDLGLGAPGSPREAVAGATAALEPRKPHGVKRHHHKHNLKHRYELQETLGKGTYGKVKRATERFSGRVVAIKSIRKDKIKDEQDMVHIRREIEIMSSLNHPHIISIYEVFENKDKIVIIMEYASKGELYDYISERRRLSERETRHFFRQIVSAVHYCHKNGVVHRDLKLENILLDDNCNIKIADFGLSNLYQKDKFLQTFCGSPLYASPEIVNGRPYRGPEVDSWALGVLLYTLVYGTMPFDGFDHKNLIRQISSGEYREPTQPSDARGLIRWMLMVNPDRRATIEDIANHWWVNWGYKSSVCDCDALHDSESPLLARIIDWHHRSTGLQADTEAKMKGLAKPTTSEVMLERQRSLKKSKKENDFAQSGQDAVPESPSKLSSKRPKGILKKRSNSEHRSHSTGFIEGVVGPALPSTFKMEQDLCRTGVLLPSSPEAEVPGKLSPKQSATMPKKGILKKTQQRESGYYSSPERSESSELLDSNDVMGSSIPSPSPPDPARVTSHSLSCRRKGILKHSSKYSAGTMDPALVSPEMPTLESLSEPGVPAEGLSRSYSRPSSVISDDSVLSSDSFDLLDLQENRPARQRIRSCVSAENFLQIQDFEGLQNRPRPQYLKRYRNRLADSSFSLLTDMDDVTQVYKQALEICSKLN

[13] = molecular target: T4, NUAK family SNF1-like kinase 1 (Homo sapiens); conditions: at 1 µM
[14] = molecular target: T5, Serine/threonine-protein kinase BRSK1 (Homo sapiens) (UniProt Q8TDC3); conditions: at 0.1 µM
T5 sequence (whole entry): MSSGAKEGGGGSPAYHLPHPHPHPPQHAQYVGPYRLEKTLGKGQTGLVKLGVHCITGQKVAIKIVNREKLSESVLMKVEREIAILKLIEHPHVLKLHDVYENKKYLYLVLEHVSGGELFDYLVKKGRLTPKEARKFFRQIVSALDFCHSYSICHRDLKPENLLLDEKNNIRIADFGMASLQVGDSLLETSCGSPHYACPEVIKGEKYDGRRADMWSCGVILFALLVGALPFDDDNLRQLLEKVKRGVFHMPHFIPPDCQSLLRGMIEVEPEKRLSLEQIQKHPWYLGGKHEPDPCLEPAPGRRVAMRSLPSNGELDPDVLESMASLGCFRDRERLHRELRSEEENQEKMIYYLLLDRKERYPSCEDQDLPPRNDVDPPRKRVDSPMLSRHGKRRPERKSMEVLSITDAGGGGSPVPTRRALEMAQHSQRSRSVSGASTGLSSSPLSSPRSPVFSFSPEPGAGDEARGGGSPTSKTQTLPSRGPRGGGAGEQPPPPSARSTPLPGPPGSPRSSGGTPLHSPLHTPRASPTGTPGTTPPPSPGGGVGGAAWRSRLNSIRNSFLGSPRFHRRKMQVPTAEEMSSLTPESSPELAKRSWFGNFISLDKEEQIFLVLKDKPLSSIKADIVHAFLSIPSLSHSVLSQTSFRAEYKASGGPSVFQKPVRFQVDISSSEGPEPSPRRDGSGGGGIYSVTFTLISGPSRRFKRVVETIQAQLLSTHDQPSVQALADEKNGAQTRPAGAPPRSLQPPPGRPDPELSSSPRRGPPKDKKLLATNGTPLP

[15] = molecular target: T5, Serine/threonine-protein kinase BRSK1 (Homo sapiens); conditions: at 1 µM
[16] = molecular target: T6, Serine/threonine-protein kinase BRSK2 (Homo sapiens) (UniProt Q8IWQ3); conditions: at 0.1 µM
T6 sequence (whole entry): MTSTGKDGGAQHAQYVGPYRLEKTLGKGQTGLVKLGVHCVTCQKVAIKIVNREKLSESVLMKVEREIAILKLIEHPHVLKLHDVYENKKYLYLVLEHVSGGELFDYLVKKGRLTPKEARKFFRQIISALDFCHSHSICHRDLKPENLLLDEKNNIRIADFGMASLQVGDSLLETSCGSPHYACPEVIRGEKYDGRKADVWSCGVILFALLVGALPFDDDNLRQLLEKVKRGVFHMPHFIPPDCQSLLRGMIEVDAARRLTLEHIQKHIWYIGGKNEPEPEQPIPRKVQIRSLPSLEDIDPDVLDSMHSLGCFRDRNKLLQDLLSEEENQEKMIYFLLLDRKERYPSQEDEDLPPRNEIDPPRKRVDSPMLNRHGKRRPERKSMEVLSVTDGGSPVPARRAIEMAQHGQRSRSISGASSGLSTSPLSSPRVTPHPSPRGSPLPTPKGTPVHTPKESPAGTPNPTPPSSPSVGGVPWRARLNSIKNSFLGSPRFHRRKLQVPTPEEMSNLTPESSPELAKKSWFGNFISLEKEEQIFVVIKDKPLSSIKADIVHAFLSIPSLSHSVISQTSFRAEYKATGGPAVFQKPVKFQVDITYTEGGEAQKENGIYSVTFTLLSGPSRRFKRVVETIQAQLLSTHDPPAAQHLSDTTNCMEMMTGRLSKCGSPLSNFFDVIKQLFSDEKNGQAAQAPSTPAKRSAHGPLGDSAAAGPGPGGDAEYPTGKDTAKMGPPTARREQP

[17] = molecular target: T6, Serine/threonine-protein kinase BRSK2 (Homo sapiens); conditions: at 1 µM
[18] = molecular target: Calcium/calmodulin-dependent protein kinase type 1D (Homo sapiens) (UniProt Q8IU85); conditions: at 0.1 µM
Chain of Calcium/calmodulin-dependent protein kinase type 1D (Homo sapiens) (Q8IU85 whole entry, looked up): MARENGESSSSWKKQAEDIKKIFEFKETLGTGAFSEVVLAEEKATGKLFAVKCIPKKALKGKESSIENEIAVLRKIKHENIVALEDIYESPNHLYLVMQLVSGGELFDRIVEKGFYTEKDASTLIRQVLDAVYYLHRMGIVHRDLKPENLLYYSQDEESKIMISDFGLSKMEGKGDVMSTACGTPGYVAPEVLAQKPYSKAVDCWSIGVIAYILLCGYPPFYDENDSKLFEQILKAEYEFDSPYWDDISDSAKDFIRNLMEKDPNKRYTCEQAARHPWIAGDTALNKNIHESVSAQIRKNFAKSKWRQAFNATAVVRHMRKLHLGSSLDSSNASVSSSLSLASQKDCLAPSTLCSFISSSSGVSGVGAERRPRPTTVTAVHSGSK

[19] = molecular target: Calcium/calmodulin-dependent protein kinase type 1D (Homo sapiens) (UniProt Q8IU85); conditions: at 1 µM
[20] = molecular target: Calcium/calmodulin-dependent protein kinase type II subunit alpha (Homo sapiens) (UniProt Q9UQM7); conditions: at 0.1 µM;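 note: reported values are averages (mean inhibition of CAMK2A)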
Chain of Calcium/calmodulin-dependent protein kinase type II subunit alpha (Homo sapiens) (Q9UQM7 whole entry): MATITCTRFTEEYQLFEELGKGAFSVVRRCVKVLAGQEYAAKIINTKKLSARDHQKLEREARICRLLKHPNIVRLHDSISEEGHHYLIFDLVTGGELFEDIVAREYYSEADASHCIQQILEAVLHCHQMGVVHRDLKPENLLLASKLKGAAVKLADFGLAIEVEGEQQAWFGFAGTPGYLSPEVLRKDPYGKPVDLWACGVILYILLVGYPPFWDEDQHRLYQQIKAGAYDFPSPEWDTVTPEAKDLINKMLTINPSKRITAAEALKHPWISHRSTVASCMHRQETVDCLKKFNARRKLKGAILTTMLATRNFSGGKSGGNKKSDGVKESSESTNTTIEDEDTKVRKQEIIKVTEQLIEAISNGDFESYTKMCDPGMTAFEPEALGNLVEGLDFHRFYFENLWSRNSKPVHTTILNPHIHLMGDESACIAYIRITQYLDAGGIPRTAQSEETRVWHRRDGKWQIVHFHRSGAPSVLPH

Chain of Ribosomal protein S6 kinase alpha-6 (Homo sapiens) (Q9UK32 whole entry): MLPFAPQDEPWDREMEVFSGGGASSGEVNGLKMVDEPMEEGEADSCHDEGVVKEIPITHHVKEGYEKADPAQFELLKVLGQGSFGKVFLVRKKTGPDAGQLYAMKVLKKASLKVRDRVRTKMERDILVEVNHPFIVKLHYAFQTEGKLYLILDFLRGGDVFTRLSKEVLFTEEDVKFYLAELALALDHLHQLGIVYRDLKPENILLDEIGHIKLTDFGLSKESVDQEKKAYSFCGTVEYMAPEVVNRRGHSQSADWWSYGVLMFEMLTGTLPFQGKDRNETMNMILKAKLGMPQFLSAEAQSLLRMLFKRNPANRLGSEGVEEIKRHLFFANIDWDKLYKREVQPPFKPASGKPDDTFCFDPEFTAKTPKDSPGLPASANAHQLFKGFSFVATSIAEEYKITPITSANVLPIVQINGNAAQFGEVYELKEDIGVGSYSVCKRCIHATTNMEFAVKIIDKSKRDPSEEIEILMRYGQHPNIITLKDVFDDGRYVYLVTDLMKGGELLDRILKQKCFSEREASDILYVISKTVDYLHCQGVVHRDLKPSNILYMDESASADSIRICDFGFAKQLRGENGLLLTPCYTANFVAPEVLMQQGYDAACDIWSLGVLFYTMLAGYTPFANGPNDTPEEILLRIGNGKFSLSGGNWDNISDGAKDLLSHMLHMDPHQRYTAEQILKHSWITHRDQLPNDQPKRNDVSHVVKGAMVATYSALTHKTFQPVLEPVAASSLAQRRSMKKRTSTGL

SMILES | inhibition [1] | inhibition [2] | inhibition [3] | inhibition [4] | inhibition [5] | inhibition [6] | inhibition [7] | inhibition [8] | inhibition [9] | inhibition [10] | inhibition [11] | inhibition [12] | inhibition [13] | inhibition [14] | inhibition [15] | inhibition [16] | inhibition [17] | inhibition [18] | inhibition [19] | inhibition [20]
C/C(Nc1ccc(S(N)(=O)=O)cc1)=C1/C(=O)Nc2ccccc21 | 20.7% | 5.32% | 18.4% | 1.82% | 2.83% | 0.76% | 2.1% | 1.16% | 9.79% | 3.01% | 4.96% | 6.3% | 34% | 1.67% | 18.9% | 4.55% | 31.1% | -0.31% | -0.55% | -4.87%
Nc1nccc(-c2c(-c3ccc(F)cc3)ncn2C2CCC(O)CC2)n1 (stereo not given) | 3.39% | -2.26% | -1.85% | -3.55% | 7.09% | 0.34% | 1.61% | 3.45% | 0.93% | 0.71% | -1.6% | 9.02% | 39.9% | 0.33% | 1.44% | 1.13% | 1.19% | -2.47% | -0.75% | -3.31%
CCN(CC)Cc1ccc(Nc2nccc(-c3cnn4ncccc34)n2)cc1 | 9.62% | 1.11% | 7.61% | 3.89% | 4.57% | 3.92% | 2.8% | 3.26% | 9.99% | 7.01% | 12.7% | 69% | 84.3% | 3.36% | 3.16% | 2.2% | 10.6% | -0.62% | 4.23% | 2.6%
